The results in this text go back to PubChem BioAssay (EPA / NIEHS).

Structures are written as SMILES. Activity calls are given as the source filed them. How the source made its calls: active means hit-call score of the fitted dose curve at least 0.9, where 1 is the maximum; inactive means score below 0.9.

Conditions in all cases: mRNA level, 48 h; actives raise or lower the signal
Read-out in assay [1]: Cyclin D2 (CCND2), CCND2 (gene 894)
The experiment in a line: LTEA_HepaRG_CCND2: Life Technologies and Expression Analysis (LTEA) Assay for Cyclin D2 (CCND2) using HepaRG (AID 2283449).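 Further: CCND2 transcript measured by TaqMan qRT-PCR and normalised to three housekeeping genes.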 The essentials: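 Chemicals in 0.5% DMSO, eight half-log concentrations from 100 uM top, were applied in duplicate for 48 h to human HepaRG cells in serum-free induction medium. CCND2 mRNA by TaqMan qRT-PCR, normalised to ACTB/GAPDH/POLR2A; bidirectional fit versus DMSO.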

Read-out in assay [2]: Cyclin Dependent Kinase Inhibitor 1A (CDKN1A), CDKN1A (gene 1026)
Kind of assay: LTEA_HepaRG_CDKN1A: Life Technologies and Expression Analysis (LTEA) Assay for Cyclin Dependent Kinase Inhibitor 1A (CDKN1A) using HepaRG (AID 2283450). The essentials: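 Gain or loss of CDKN1A transcript is scored by bidirectional fitting against 0.5% DMSO vehicle. Human HepaRG cultures receive chemicals for 48 h across an 8-point series peaking at 100 uM; expression comes from qRT-PCR.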

Read-out in assay [3]: Cyclin D1 (CCND1), CCND1 (gene 595)
Kind of assay: LTEA_HepaRG_CCND1: Life Technologies and Expression Analysis (LTEA) Assay for Cyclin D1 (CCND1) using HepaRG (AID 2283451). The essentials:
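Expression change is measured by qRT-PCR in HepaRG cells after 48 h treatment across eight concentrations topping at 100 uM, with duplicate wells and DMSO (0.5%) serving as baseline for bidirectional fitting.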

Read-out in assay [4]: catalase (CAT), CAT (gene 847)
Kind of assay: LTEA_HepaRG_CAT: Life Technologies and Expression Analysis (LTEA) Assay for catalase (CAT) using HepaRG (AID 2283452).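 On AC50: TaqMan qRT-PCR signal normalized to ACTB GAPDH and POLR2A housekeeping genes.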 Put shortly: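 HepaRG cells in serum-free induction medium, 0.5% DMSO vehicle, exposed 48 h in duplicate over 8 half-log concentrations from 100 uM. CAT mRNA measured by qRT-PCR, normalized to ACTB, GAPDH, POLR2A; bidirectional fit versus DMSO.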

Read-out in assay [5]: flavin-containing dimethylaniline monooxygenases 3 (FMO3), FMO3 (gene 2328)
The experiment in a line: LTEA_HepaRG_FMO3: Life Technologies and Expression Analysis (LTEA) Assay for flavin-containing dimethylaniline monooxygenases 3 (FMO3) using HepaRG (AID 2283453). Put shortly: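 Differentiated HepaRG cells in serum-free induction medium, exposed 48 h in duplicate to 8 half-log concentrations up to 100 uM in 0.5% DMSO. FMO3 mRNA by qRT-PCR, normalized to ACTB, GAPDH, POLR2A; bidirectional fit vs DMSO.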

Read-out in assay [6]: Cytochrome P450 (CYP1A1), CYP1A1 (gene 1543)
Kind of assay: LTEA_HepaRG_CYP1A1: Life Technologies and Expression Analysis (LTEA) Assay for Cytochrome P450 (CYP1A1) using HepaRG (AID 2283454). The essentials:
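Using HepaRG cultures with 0.5% DMSO as vehicle, eight-concentration exposures (max 100 uM) lasted 48 h. Transcript levels were measured by TaqMan qRT-PCR and normalized to ACTB, GAPDH and POLR2A.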

Read-out in assay [7]: CFLAR gene, CFLAR (gene 8837)
The experiment in a line: LTEA_HepaRG_CFLAR: Life Technologies and Expression Analysis (LTEA) Assay for CFLAR gene using HepaRG (AID 2283455). The essentials:
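Differentiated HepaRG cells in serum-free induction medium were exposed 48 h in duplicate to eight half-log concentrations up to 100 uM in 0.5% DMSO; mRNA measured by TaqMan qRT-PCR, normalized to ACTB, GAPDH, POLR2A; bidirectional fitting versus DMSO.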

Read-out in assay [8]: Forkhead box O1 (FOXO1), FOXO1 (gene 2308)
Kind of assay: LTEA_HepaRG_FOXO1: Life Technologies and Expression Analysis (LTEA) Assay for Forkhead box O1 (FOXO1) using HepaRG (AID 2283456). The essentials: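 Differentiated HepaRG cells, in serum-free induction medium with 0.5% DMSO, exposed 48 h in duplicate to 8-point half-log series from 100 uM. FOXO1 mRNA measured by TaqMan qRT-PCR, normalized to ACTB, GAPDH, POLR2A; bidirectional fit versus DMSO.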

Read-out in assay [9]: growth arrest and DNA damage 45 (GADD45A), GADD45A (gene 1647)
Kind of assay: LTEA_HepaRG_GADD45A: Life Technologies and Expression Analysis (LTEA) Assay for growth arrest and DNA damage 45 (GADD45A) using HepaRG (AID 2283458). The essentials: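 Cells plated and cultured 48 h, switched to serum-free induction medium, then dosed for 48 h (100 uM top, half-log dilutions, 0.5% DMSO). RNA was isolated and transcript measured by Fluidigm qRT-PCR.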

Read-out in assay [10]: Forkhead box O3 (FOXO3), FOXO3 (gene 2309)
Kind of assay: LTEA_HepaRG_FOXO3: Life Technologies and Expression Analysis (LTEA) Assay for Forkhead box O3 (FOXO3) using HepaRG (AID 2283459). The essentials: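 Differentiated human HepaRG cells, 48 h post-plating, exposed in duplicate for 48 h in serum-free induction medium; 8-point half-log series from 100 uM in 0.5% DMSO. FOXO3 mRNA by TaqMan qRT-PCR, normalized to ACTB/GAPDH/POLR2A; bidirectional fit versus DMSO.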

Read-out in assay [11]: ABC Transporter (ABCB1), ABCB1 (gene 5243)
The experiment in a line: LTEA_HepaRG_ABCB1: Life Technologies and Expression Analysis (LTEA) Assay for ABC Transporter (ABCB1) using HepaRG (AID 2283460). The essentials: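 HepaRG cells exposed in duplicate for 48 h in serum-free induction medium to eight half-log concentrations up to 100 uM in 0.5% DMSO. ABCB1 mRNA quantified by qRT-PCR, normalised to ACTB, GAPDH and POLR2A; fitted bidirectionally versus DMSO.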

Read-out in assay [12]: growth arrest and DNA damage 45 (GADD45B), GADD45B (gene 4616)
The experiment in a line: LTEA_HepaRG_GADD45B: Life Technologies and Expression Analysis (LTEA) Assay for growth arrest and DNA damage 45 (GADD45B) using HepaRG (AID 2283461). The essentials: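 Human HepaRG monolayers receive chemicals for 48 h at eight half-log concentrations, highest 100 uM, in 0.5% DMSO. Expression is measured by TaqMan qRT-PCR and normalized to ACTB, GAPDH and POLR2A.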

Read-out in assay [13]: ABC Transporter (ABCB11), ABCB11 (gene 8647)
Kind of assay: LTEA_HepaRG_ABCB11: Life Technologies and Expression Analysis (LTEA) Assay for ABC Transporter (ABCB11) using HepaRG (AID 2283463). The essentials: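 Differentiated human HepaRG cells in serum-free induction medium, dosed in duplicate for 48 h. Eight-point half-log series from 100 uM in 0.5% DMSO; ABCB11 mRNA by qRT-PCR, normalized to ACTB, GAPDH, POLR2A, fitted bidirectionally versus DMSO.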

Read-out in assay [14]: ABC Transporter (ABCC2), ABCC2 (gene 1244)
The experiment in a line: LTEA_HepaRG_ABCC2: Life Technologies and Expression Analysis (LTEA) Assay for ABC Transporter (ABCC2) using HepaRG (AID 2283464). The essentials:
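After plating and 48 h culture, HepaRG medium is replaced with serum-free induction medium and chemicals are added (8 concentrations, max 100 uM, 0.5% DMSO) for 48 h. Total RNA then undergoes qRT-PCR for ABCC2 with housekeeping normalization.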

Read-out in assay [15]: Broad substrate specificity ATP-binding cassette transporter ABCG2 (Homo sapiens) (UniProt Q9UNQ0)
Kind of assay: LTEA_HepaRG_ABCG2: Life Technologies and Expression Analysis (LTEA) Assay for ABC Transporter (ABCG2) using HepaRG (AID 2283465). The essentials:
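Differentiated HepaRG cells were exposed for 48 h in serum-free induction medium to 8 half-log concentrations, top 100 uM, in 0.5% DMSO. ABCG2 mRNA was measured by qRT-PCR, normalized to ACTB, GAPDH and POLR2A, with bidirectional fitting versus DMSO.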

Read-out in assay [16]: Peroxisomal acyl-coenzyme A oxidase 1 (ACOX1) gene, ACOX1 (gene 51)
Kind of assay: LTEA_HepaRG_ACOX1: Life Technologies and Expression Analysis (LTEA) Assay for Peroxisomal acyl-coenzyme A oxidase 1 (ACOX1) gene using HepaRG (AID 2283467). The essentials:
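HepaRG cells, plated 48 h then switched to serum-free induction medium, were exposed in duplicate for 48 h to 8-point half-log concentrations up to 100 uM in 0.5% DMSO. ACOX1 mRNA was measured by qRT-PCR, normalized to ACTB/GAPDH/POLR2A, and fitted bidirectionally versus DMSO.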

Read-out in assay [17]: Alkaline Phosphatase, Placental (ALPP) gene, ALPP (gene 250)
The experiment in a line: LTEA_HepaRG_ALPP: Life Technologies and Expression Analysis (LTEA) Assay for Alkaline Phosphatase, Placental (ALPP) gene using HepaRG (AID 2283468). The essentials: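 Using human liver HepaRG cells, chemicals are tested in duplicate over 48 h at half-log concentrations topping at 100 uM; phenobarbital 1 mM serves as induction control. ALPP mRNA change by qRT-PCR, bidirectional fit against vehicle.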

Read-out in assay [18]: ABC Transporter (ABCC3), ABCC3 (gene 8714)
Kind of assay: LTEA_HepaRG_ABCC3: Life Technologies and Expression Analysis (LTEA) Assay for ABC Transporter (ABCC3) using HepaRG (AID 2283462). Put shortly: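 Transcriptional change of ABCC3 in HepaRG after 48 h treatment, determined by qRT-PCR normalized to endogenous controls. Concentrations spanned eight half-log steps to 100 uM in 0.5% DMSO.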

Read-out in assay [19]: ATP-citrate lyase (ACLY), ACLY (gene 47)
Kind of assay: LTEA_HepaRG_ACLY: Life Technologies and Expression Analysis (LTEA) Assay for ATP-citrate lyase (ACLY) using HepaRG (AID 2283466). The essentials: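 Differentiated HepaRG cells exposed 48 h in serum-free induction medium to eight half-log concentrations up to 100 uM in 0.5% DMSO, duplicates. Transcript measured by Fluidigm TaqMan qRT-PCR, normalized to ACTB, GAPDH, POLR2A; bidirectional fit versus DMSO.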

Sequence of Broad substrate specificity ATP-binding cassette transporter ABCG2 (Homo sapiens) (Q9UNQ0 whole entry, looked up): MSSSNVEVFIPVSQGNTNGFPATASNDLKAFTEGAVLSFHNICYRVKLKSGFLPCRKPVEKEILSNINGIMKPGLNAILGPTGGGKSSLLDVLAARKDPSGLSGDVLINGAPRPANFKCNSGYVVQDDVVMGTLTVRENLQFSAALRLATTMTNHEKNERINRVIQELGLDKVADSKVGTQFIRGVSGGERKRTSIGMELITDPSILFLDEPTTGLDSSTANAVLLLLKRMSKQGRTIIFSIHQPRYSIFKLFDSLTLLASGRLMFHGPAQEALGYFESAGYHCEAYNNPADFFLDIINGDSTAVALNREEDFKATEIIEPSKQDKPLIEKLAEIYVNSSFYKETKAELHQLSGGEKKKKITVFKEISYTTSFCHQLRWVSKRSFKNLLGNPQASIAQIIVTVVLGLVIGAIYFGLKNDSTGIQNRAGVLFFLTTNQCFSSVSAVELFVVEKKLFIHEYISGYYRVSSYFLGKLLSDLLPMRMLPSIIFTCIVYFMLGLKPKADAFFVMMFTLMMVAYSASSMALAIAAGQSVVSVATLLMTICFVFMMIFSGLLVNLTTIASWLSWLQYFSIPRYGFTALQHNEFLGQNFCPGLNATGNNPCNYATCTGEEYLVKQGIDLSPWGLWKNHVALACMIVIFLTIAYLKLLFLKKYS

In the case of `CN1CCN(c2ccccc2/C=C2\SCCN(c3ccc(Cl)c(Cl)c3)C2=O)CC1`, the result in assay [1], in [2], in assay [3], in [4], in assay [7] and in assay [9] was inactive. The outcome in assay [11], in assay [14], in [15] and in assay [16] was inactive. Also, the AC50 was 50 µM (active) in assay [5]; 1.56 µM (active) in assay [6]; 90.3 µM (active) in assay [8]; 69 µM (active) in assay [10]; 50 µM (active) in assay [12]; 22.5 µM (active) in assay [13]. The AC50 in assay [17] was 15.8 µM (active).
Regarding `CC[C@H](c1ccc(O)cc1)[C@@H](CC)c1ccc(O)cc1`, the AC50 in assay [1] is 62.4 µM (active); in assay [2], 89.8 µM (active); in assay [4] it was 78.4 µM (active); in [5], 79.9 µM (active); in [7], 75.7 µM (active); in [8] it was 78.5 µM (active). In addition, the AC50 is 77 µM (active) in [9]; 77.5 µM (active) in assay [11]; 66.9 µM (active) in [12]; 94.4 µM (active) in [14]; 77.8 µM (active) in [16]; 83.6 µM (active) in [17]. The result in assay [6], in assay [10], in assay [18], in [13] and in [15] was inactive.
As for `COc1ccc([N+](=O)[O-])cc1N`, the result in [1], in assay [2], in assay [3], in assay [4], in assay [5] and in [7] was inactive. Further, the call in assay [8], in assay [9], in assay [10], in assay [11], in assay [12] and in assay [18] was inactive. Further, the compound was classed as inactive in assay [13], in [14], in assay [15], in assay [16] and in [17]. Further, the AC50 in assay [6] is 50 µM (active).
Regarding `CCCOC(=O)c1ccc(O)cc1`, the call in [1], in [2], in assay [4], in assay [5], in [6] and in assay [7] was inactive. For the same compound, the compound was classed as inactive in assay [8], in assay [9], in assay [10], in [11], in [12] and in assay [18]. The compound was classed as inactive in assay [13], in assay [14], in assay [15], in assay [16] and in assay [17].
With `CCCCOCCO`, the call in assay [1], in assay [2], in assay [4], in assay [5], in assay [7] and in assay [8] was inactive. For the same compound, the call in assay [9], in assay [10], in assay [11], in [12], in assay [18] and in assay [13] was inactive. Moreover, the outcome in assay [14], in assay [15], in assay [19], in assay [16] and in assay [17] was inactive. In addition, the AC50 in assay [6] was 50 µM (active).
Regarding `CCCCCCC(=O)O`, the compound was classed as inactive in [1], in assay [2], in [3], in assay [4], in assay [5] and in assay [7]. Besides, the compound was called inactive in [8], in [9], in [10], in assay [11], in [12] and in [13]. In addition, the compound was classed as inactive in [14], in [15], in assay [16] and in assay [17]. For the same compound, in assay [6], the AC50 is 59.9 µM (active).
On to `ClC1=C(Cl)C(Cl)(Cl)C(Cl)=C1Cl`, for which the result in assay [1], in assay [2], in assay [4], in [5], in assay [6] and in [7] was inactive. The compound was called inactive in assay [8], in assay [9], in assay [10], in assay [11], in [12] and in assay [18]. The call in assay [13], in assay [14], in assay [15], in [16] and in [17] was inactive.
